Test in all cases: DAPPL (digital affinity profiling via proximity ligation, sequencing); 10 mM Tris-HCl pH 7.5, 50 mM NaCl, 1 mM DTT, 4% glycerol, room temperature, 30 min; GST-TFs on glutathione beads, 16-mer random dsDNA library, 0.1% formaldehyde crosslink after washing; high values mean tight binding
For one assay, the target named is T1, FLI1 (Homo sapiens, UniProt Q01543 1-452).
T1 sequence: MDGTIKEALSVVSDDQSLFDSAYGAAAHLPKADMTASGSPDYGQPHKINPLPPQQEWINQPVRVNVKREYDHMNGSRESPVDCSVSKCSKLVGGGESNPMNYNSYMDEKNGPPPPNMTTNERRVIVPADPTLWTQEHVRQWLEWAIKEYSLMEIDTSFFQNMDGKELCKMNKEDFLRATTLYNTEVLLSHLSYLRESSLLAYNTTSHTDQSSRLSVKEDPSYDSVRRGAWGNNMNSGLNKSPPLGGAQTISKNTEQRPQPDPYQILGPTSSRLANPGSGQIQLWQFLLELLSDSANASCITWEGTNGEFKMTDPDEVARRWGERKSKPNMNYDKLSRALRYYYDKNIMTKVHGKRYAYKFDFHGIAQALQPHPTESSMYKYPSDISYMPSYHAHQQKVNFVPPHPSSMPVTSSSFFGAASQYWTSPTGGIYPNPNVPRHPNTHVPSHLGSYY
To be noted: protein: recombinant; tags: N-terminal GST; dsDNA, one strand shown. A digest of the protocol: (§1)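 Beads coated with glutathione captured GST-fused human transcription factors that had been expressed in yeast, and the factors were then given DNA barcodes and pooled with a tag-only sample. The pools were incubated with 200 nmole of a random double-stranded 16-mer DNA library in Tris/NaCl/DTT/glycerol buffer for 30 min at room temperature, washed, crosslinked with 0.1% formaldehyde and proximity-ligated with BsaI/T4 ligase at 37 °C for 1 h. PCR amplification and Illumina NextSeq500 sequencing came last. Binding signal is each hexamer's read frequency for a factor divided by its frequency for the tag-only sample.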

In another assay the target is T2, GABPA (Homo sapiens, UniProt Q06546 1-454).
T2 sequence: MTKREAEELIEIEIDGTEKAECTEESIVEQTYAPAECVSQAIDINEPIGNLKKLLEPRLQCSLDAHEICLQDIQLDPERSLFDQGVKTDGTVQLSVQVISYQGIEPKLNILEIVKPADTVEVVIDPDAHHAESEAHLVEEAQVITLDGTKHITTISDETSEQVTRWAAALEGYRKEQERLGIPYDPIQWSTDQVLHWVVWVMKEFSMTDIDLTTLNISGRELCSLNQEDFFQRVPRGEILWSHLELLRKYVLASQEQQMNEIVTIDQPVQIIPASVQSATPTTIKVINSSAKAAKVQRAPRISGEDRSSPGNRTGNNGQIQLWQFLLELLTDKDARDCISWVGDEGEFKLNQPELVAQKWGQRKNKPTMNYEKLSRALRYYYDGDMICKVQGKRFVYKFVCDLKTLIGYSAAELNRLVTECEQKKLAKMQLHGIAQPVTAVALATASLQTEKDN
To be noted: protein: recombinant; tags: N-terminal GST; dsDNA, one strand shown. A digest of the protocol: as §1

Another assay has as its target T3, ERG (Homo sapiens, UniProt P11308 1-479).
T3 sequence: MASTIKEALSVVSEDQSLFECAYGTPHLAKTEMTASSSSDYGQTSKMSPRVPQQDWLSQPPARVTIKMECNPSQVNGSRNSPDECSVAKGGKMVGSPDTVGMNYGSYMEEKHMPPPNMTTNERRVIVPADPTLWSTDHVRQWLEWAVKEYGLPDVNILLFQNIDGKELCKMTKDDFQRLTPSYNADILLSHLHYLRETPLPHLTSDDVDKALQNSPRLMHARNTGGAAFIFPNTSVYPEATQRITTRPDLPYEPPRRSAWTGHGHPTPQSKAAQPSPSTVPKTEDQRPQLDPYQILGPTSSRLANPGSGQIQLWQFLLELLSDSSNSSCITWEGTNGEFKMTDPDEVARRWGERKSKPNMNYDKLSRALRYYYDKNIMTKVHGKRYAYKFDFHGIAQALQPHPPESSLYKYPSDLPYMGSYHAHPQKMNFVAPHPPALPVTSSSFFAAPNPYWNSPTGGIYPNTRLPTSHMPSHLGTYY
To be noted: protein: recombinant; tags: N-terminal GST; dsDNA, one strand shown. The procedure, abridged:
as §1

The target of the next assay is ELF1 (Homo sapiens, UniProt P32519 1-619). To be noted: protein: recombinant; tags: N-terminal GST; dsDNA, one strand shown. The procedure, abridged: as §1
ELF1, sequence (P32519 whole entry): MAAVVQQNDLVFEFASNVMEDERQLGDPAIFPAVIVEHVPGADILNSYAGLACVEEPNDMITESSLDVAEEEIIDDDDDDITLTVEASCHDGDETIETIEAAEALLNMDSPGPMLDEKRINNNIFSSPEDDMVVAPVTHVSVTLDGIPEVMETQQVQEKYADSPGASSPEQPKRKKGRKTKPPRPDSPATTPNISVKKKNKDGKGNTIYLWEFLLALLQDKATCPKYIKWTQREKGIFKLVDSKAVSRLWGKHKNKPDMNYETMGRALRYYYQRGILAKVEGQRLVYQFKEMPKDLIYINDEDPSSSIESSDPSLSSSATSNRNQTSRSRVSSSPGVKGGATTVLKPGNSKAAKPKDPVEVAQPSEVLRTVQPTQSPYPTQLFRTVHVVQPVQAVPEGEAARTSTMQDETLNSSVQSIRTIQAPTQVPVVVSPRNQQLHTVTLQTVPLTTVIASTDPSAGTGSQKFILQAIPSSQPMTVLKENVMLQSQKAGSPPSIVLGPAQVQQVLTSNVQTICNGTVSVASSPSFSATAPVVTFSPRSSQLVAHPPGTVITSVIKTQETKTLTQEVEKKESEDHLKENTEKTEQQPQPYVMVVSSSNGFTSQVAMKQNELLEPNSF
The target of a further assay is T4, EHF (Homo sapiens, UniProt Q9NZC4 1-300).
T4 sequence: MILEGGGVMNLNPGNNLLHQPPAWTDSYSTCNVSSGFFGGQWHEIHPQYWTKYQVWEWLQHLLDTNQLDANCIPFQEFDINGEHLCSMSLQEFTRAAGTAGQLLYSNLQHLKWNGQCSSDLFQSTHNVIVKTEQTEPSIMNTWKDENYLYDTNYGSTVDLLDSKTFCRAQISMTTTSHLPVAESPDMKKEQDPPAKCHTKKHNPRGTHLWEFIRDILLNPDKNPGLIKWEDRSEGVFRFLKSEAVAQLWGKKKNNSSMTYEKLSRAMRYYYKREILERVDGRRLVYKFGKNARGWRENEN
To be noted: protein: recombinant; tags: N-terminal GST; dsDNA, one strand shown. The procedure, abridged:
as §1

For another assay, the target named is SPI1 (Homo sapiens, UniProt P17947 1-270). To be noted: protein: recombinant; tags: N-terminal GST; dsDNA, one strand shown. A digest of the protocol: as §1
The target in another assay is SPIB (Homo sapiens, UniProt Q01892 1-262). To be noted: protein: recombinant; tags: N-terminal GST; dsDNA, one strand shown. A digest of the protocol:
as §1

For a further assay, the target named is T5, ELK3 (Homo sapiens, UniProt P41970 1-407).
T5 sequence: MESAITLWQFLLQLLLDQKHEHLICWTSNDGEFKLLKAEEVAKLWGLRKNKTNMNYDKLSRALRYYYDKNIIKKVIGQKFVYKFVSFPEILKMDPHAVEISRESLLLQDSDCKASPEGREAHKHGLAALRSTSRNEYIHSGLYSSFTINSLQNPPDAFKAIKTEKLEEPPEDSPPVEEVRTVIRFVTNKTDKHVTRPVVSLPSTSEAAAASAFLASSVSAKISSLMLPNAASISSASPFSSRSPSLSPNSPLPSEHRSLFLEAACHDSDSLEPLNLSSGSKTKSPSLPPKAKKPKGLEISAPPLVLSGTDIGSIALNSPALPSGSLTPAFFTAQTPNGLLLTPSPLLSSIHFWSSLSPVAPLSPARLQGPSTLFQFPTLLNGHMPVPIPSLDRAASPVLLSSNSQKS
To be noted: protein: recombinant; tags: N-terminal GST; dsDNA, one strand shown. The procedure, abridged:
as §1

Another assay concerns the target T6, FEV (Homo sapiens, UniProt Q99581 1-238).
T6 sequence: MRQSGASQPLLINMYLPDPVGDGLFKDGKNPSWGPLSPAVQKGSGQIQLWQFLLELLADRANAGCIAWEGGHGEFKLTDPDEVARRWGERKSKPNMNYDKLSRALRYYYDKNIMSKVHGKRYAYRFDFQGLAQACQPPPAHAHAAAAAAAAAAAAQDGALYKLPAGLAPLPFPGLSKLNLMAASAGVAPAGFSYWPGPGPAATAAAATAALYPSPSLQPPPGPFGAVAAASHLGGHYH
To be noted: protein: recombinant; tags: N-terminal GST; dsDNA, one strand shown. A digest of the protocol:
as §1

The target in another assay is ETV5 (Homo sapiens, UniProt P41161 1-510). To be noted: protein: recombinant; tags: N-terminal GST; dsDNA, one strand shown. The procedure, abridged: as §1
ETV5, sequence (P41161 whole entry): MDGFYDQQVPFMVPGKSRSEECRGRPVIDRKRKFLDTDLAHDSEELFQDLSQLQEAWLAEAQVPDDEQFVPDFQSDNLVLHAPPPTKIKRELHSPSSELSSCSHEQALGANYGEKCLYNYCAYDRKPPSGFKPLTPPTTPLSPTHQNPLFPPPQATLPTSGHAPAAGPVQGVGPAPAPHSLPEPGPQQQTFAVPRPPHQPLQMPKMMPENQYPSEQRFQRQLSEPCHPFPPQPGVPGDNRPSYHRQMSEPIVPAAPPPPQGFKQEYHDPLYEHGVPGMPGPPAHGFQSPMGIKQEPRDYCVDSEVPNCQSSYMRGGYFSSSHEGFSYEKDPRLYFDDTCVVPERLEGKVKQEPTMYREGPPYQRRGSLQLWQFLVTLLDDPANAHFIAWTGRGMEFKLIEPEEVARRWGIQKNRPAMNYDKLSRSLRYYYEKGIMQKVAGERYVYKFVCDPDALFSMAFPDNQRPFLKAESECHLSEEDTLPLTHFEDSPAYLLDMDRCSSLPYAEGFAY
Another assay addresses HSF1 (Homo sapiens, UniProt Q00613 1-529). To be noted: protein: recombinant; tags: N-terminal GST; chain copies: 3; dsDNA, one strand shown. A digest of the protocol:
as §1

A further assay has as its target T7, SPIC (Homo sapiens, UniProt Q8N5J4 1-248).
T7 sequence: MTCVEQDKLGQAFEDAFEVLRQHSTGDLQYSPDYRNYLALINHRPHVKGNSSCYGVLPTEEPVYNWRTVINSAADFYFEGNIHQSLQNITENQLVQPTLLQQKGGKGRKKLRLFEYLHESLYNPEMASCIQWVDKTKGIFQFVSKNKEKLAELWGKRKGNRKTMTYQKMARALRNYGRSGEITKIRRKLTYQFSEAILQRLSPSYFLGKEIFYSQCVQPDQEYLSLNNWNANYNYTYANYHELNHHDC
To be noted: protein: recombinant; tags: N-terminal GST; dsDNA, one strand shown. The procedure, abridged: as §1

Another assay addresses ELF4 (Homo sapiens, UniProt Q99607 1-663). To be noted: protein: recombinant; tags: N-terminal GST; dsDNA, one strand shown. A digest of the protocol:
as §1

For a further assay, the target named is T8, ELK4 (Homo sapiens, UniProt P28324-2 1-405).
T8 sequence: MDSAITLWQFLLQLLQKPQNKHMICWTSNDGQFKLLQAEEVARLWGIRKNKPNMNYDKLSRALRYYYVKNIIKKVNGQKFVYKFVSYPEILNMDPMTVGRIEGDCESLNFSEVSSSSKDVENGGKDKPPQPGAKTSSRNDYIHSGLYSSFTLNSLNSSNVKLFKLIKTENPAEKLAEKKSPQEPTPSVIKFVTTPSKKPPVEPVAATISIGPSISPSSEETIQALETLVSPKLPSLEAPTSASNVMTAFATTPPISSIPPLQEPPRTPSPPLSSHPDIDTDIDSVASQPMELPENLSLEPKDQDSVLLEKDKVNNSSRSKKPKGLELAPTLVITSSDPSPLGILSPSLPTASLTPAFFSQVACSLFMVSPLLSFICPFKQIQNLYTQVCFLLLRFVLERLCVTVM
To be noted: protein: recombinant; tags: N-terminal GST; dsDNA, one strand shown. The procedure, abridged: as §1

The target in the next assay is T9, ETV2 (Homo sapiens, UniProt O00321 1-342).
T9 sequence: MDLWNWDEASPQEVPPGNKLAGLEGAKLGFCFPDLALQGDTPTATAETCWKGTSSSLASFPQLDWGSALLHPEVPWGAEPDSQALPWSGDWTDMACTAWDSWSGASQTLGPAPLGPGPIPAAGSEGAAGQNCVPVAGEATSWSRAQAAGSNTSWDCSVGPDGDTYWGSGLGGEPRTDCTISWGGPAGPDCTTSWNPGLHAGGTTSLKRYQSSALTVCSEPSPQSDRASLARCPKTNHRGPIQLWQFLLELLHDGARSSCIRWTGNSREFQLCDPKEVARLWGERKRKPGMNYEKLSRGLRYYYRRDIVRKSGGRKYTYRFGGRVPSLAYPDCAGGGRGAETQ
To be noted: protein: recombinant; tags: N-terminal GST; dsDNA, one strand shown. A digest of the protocol: as §1

In a further assay the target is T10, ELF3 (Homo sapiens, UniProt P78545 1-371).
T10 sequence: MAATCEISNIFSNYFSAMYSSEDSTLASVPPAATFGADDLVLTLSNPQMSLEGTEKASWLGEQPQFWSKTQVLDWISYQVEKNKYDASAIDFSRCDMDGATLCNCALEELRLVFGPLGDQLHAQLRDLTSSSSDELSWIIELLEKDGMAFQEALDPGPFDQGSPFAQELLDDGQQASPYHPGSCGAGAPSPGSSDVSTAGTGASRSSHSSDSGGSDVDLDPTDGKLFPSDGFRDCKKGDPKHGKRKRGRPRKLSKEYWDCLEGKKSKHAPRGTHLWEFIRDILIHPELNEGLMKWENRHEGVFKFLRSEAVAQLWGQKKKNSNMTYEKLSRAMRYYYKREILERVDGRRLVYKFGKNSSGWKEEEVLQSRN
To be noted: protein: recombinant; tags: N-terminal GST; dsDNA, one strand shown. The procedure, abridged: as §1

The target of another assay is CRX (Homo sapiens, UniProt O43186 1-299). To be noted: protein: recombinant; tags: N-terminal GST; dsDNA, one strand shown. A digest of the protocol: as §1
CRX, sequence (O43186 whole entry): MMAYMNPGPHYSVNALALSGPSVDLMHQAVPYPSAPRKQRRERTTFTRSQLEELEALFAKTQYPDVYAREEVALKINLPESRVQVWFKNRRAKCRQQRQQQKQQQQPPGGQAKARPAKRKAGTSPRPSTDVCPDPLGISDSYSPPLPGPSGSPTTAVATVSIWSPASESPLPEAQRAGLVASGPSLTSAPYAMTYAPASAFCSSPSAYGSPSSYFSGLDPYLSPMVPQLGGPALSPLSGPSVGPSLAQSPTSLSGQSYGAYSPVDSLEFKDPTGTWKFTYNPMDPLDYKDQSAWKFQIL
For another assay, the target named is ETV1 (Homo sapiens, UniProt P50549 1-477). To be noted: protein: recombinant; tags: N-terminal GST; dsDNA, one strand shown. A digest of the protocol:
as §1

SPIB, sequence (Q01892 whole entry): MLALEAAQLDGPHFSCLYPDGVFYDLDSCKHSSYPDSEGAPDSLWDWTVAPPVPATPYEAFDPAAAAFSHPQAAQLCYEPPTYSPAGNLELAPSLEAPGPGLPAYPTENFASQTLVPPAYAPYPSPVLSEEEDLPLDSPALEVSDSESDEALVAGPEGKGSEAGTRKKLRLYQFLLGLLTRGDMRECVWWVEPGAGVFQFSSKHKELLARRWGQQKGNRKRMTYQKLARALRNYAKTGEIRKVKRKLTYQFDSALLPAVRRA
HSF1, sequence (Q00613 whole entry): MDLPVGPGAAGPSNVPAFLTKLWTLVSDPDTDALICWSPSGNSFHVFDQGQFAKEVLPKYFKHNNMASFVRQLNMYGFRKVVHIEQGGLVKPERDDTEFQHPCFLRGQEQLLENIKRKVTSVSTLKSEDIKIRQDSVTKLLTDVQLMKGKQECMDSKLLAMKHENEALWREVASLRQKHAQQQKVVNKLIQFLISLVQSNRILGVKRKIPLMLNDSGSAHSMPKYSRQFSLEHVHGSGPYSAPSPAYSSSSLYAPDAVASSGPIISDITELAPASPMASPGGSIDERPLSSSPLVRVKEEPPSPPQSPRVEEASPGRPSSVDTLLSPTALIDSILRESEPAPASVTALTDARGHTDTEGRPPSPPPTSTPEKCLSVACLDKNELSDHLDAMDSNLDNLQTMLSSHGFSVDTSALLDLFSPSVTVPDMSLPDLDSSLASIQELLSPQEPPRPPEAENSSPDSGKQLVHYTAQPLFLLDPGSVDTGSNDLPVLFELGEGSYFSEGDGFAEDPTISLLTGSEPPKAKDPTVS
ELF4, sequence (Q99607 whole entry): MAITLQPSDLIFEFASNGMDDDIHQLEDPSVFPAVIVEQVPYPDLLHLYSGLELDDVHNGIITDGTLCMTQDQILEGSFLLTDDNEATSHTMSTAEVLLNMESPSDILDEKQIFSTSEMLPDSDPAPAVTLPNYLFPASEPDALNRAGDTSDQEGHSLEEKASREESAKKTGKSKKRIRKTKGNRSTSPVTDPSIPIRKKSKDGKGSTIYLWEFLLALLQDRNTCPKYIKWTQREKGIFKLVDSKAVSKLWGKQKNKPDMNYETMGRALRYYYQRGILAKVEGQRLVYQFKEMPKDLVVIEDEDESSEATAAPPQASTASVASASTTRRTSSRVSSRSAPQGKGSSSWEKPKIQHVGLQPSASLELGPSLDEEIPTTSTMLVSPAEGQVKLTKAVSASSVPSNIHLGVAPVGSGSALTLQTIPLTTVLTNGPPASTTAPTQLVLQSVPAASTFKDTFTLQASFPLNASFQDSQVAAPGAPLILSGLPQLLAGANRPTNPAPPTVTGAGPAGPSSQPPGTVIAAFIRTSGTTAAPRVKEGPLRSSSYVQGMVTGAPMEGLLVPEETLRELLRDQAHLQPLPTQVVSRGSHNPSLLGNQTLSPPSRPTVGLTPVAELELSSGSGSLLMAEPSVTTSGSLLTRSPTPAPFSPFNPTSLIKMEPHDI
ETV1, sequence (P50549 whole entry): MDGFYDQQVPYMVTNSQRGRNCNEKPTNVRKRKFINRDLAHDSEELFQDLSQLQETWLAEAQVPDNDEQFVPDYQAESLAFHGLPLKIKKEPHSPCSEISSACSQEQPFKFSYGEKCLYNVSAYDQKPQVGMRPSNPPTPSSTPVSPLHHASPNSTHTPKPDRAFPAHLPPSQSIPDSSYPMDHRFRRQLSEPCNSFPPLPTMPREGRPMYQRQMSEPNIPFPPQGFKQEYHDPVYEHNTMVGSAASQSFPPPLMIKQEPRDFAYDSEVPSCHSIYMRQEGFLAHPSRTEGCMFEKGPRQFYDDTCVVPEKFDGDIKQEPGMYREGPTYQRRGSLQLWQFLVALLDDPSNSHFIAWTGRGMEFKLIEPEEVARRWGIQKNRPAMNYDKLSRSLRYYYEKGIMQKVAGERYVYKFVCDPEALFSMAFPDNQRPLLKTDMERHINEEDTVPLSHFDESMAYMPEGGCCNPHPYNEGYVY

Take GGGTTT: the binding signal was 1.17 fold enrichment (6-mer frequency, TF over GST control) with FLI1; 1.1 fold enrichment (6-mer frequency, TF over GST control) with GABPA; 1.1 fold enrichment (6-mer frequency, TF over GST control) in the assay with ERG; 1.1 fold enrichment (6-mer frequency, TF over GST control) with ELF1; 1.11 fold enrichment (6-mer frequency, TF over GST control) with EHF; 1.05 fold enrichment (6-mer frequency, TF over GST control) with SPI1. Besides, the binding signal in the assay with SPIB is 1.05 fold enrichment (6-mer frequency, TF over GST control); with ELK3, 1.03 fold enrichment (6-mer frequency, TF over GST control); with FEV, 1.06 fold enrichment (6-mer frequency, TF over GST control); with ETV5, 1.08 fold enrichment (6-mer frequency, TF over GST control); with HSF1, 1.12 fold enrichment (6-mer frequency, TF over GST control); in the assay with SPIC, 1.16 fold enrichment (6-mer frequency, TF over GST control). Moreover, the binding signal was 1.2 fold enrichment (6-mer frequency, TF over GST control) with ELF4; 1.12 fold enrichment (6-mer frequency, TF over GST control) with ELK4; 1.33 fold enrichment (6-mer frequency, TF over GST control) with ETV2; 1.05 fold enrichment (6-mer frequency, TF over GST control) in the assay with ELF3; 1.25 fold enrichment (6-mer frequency, TF over GST control) with CRX; 1.1 fold enrichment (6-mer frequency, TF over GST control) in the assay with ETV1.
Regarding AAGGCT, the binding signal with FLI1 was 1.03 fold enrichment (6-mer frequency, TF over GST control); with GABPA, 1.12 fold enrichment (6-mer frequency, TF over GST control); with ELF1, 1.1 fold enrichment (6-mer frequency, TF over GST control); with EHF, 1.02 fold enrichment (6-mer frequency, TF over GST control); with SPIB it was 1.01 fold enrichment (6-mer frequency, TF over GST control); with ELK3, 1.1 fold enrichment (6-mer frequency, TF over GST control). The binding signal with FEV is 1.05 fold enrichment (6-mer frequency, TF over GST control); in the assay with ETV5 it was 1.01 fold enrichment (6-mer frequency, TF over GST control); with HSF1 it was 1.1 fold enrichment (6-mer frequency, TF over GST control); with SPIC, 1.06 fold enrichment (6-mer frequency, TF over GST control); with ELK4, 1 fold enrichment (6-mer frequency, TF over GST control); with ETV2, 1.15 fold enrichment (6-mer frequency, TF over GST control). The binding signal is 1.02 fold enrichment (6-mer frequency, TF over GST control) with ELF3 and 1.43 fold enrichment (6-mer frequency, TF over GST control) with CRX.

These data come from paper PMC7862700, “An all-to-all approach to the identification of sequence-specific readers for epigenetic DNA modifications on cytosine”.
